GPR151 activ – human GPR151 activation; Q8TDV0; PathHunter beta-arrestin GPR151 cells, luminescence; activation, % at 11.2 µM; actives 1% (n = 650,000); in the data active = activation above about 4.9%
FBW7 act – activators of human E3 ligase FBW7. AlphaScreen FBW7–phospho-cyclin E peptide binding, activator screen. actives 0.13% (n = 650,000). Q969H0. AID 1259310. normalized activity (activation), % at 26.1 µM; in the data active = normalized activity above about 1.9%;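 also: purified mutant Fbw7 with reduced substrate affinity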
TEAD-YAP inh – TEAD-YAP interaction inhibition; actives 1.4% (n = 640,000); inhibition, % at 9.12 µM; AID 1259422; HEK-TIYL cells, TEAD-Gal4/YAP UAS-luciferase luminescence; in the data active = inhibition above about 32%
MITF primary – blocks human microphthalmia-associated transcription factor. O75030. AlphaScreen MITF homodimerization, bead proximity signal. inhibition, % at 2.6 µM. actives 0.91% (n = 650,000). AID 1259374; in the data active = inhibition above about 50%
MITF inh conf – human MITF inhibition, confirmation. shares compounds with MITF primary. AlphaScreen MITF homodimerization, biotin/His-MITF beads. inhibition, % at 2.6 µM. actives 16% (n = 4,700). AID 1259372;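 active = inhibition above a cutoff derived from the DMSO control wells, cut at about 28% in these data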;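 also: inhibitors lower the bead chemiluminescence by keeping MITF from dimerizing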
AS interf DR – optically interferes with AlphaScreen signal in dose response; shares compounds with MITF primary; AlphaScreen optical interference counterscreen, cell-free; IC50, µM; actives 6% (n = 480); AID 1259373; call rule not given here
AlphaScreen intf2 – AlphaScreen optical interference, counter-screen. inhibition, % at 2.6 µM. LysRS AlphaScreen counterscreen, signal interference, triplicate. shares compounds with MITF primary. actives 7.6% (n = 4,700);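 active = inhibition above a cutoff derived from the DMSO control wells, cut at about 30% in these data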
Hits are given with their value; i = inactive; nt = no result shown; ! = a repeat was not active. In the library only some 3.5% were active in any assay of this set; here they are far more common.

SMILES	GPR151 activ	FBW7 act	TEAD-YAP inh	MITF primary	MITF inh conf	AlphaScreen intf2	others
COC(=O)Cc1[nH]nc2c1C1(C(=O)Nc3ccccc31)C(C#N)=C(N)O2 (stereo not given)	i	i	i	66.3	i	i
Cc1ccccc1CN1CCN(C(=O)c2cccc(Cl)c2)CC1	i	i	i	63	i	i
COc1cccc(CN2CCN(C3CCCCC3)CC2)c1	i	i	i	60.3	i	i
CC(C)CNC(=O)C(=O)NCC1OCCCN1S(=O)(=O)c1ccc(Cl)cc1 (stereo not given)	i	i	i	64	i	i
COc1ccc(C(=O)O)cc1S(=O)(=O)Nc1ccc(Cl)cc1	i	i	i	i	nt	nt
CCOc1ccc(C(=O)N2CCCC(c3ncncc3-c3ccncc3)C2)o1 (stereo not given)	i	i	i	i	nt	nt
COc1ccc(CN2CCN(Cc3ccc(C)cc3)CC2)cc1OC	i	i	i	67	i	i
CC(C)N(C)CCOC(=O)/C=C/c1ccco1	i	i	i	59	62	i	AS interf DR=i
CCOC(=O)N1CCc2c(sc3c2C(=O)NC(/C=C/c2ccco2)N3)C1 (stereo not given)	i	i	i	i	nt	nt
CCOC(=O)COc1cc(OCC(=O)OC)ccc1C(C)=O	i	i	i	i	nt	nt
Fc1ccc(CN2CCN(CC3CC=CCC3)CC2)cc1 (stereo not given)	i	i	i	65.3	i	i
COC1=C(OC)C(=O)C(C/C=C(\C)CC/C=C(\C)CC/C=C(\C)CC/C=C(/C)CC/C=C(\C)CC/C=C(\C)CC/C=C(\C)CC/C=C(\C)CC/C=C(\C)CCC=C(C)C)=C(C)C1=O	i	i	i	i	nt	nt
COc1cccc(NC(=O)c2cc([N+](=O)[O-])ccc2N2CCOCC2)c1	i	i	i	i	nt	nt
O=C(O)CNC(=O)c1ccc(C(=O)NCC(=O)O)cc1	i	i	i	i	nt	nt
CC1Cc2ccccc2N1C(=O)CNCC(c1ccccc1)N(C)C (stereo not given)	i	i	i	67	i	i
COCCn1c(NC(=S)NC(=O)c2cccc(Br)c2)cc(=O)[nH]c1=O	i	i	i	i	nt	nt
COc1cc(CN2CCN(Cc3cccc(Cl)c3)CC2)cc(OC)c1OC	i	i	i	69	i	i
CCN1CCN(CCCN2C(=S)N(c3ccc(Cl)cc3)C(=O)C2CC(=O)Nc2ccc(OC)cc2)CC1 (stereo not given)	i	i	i	i	nt	nt
C=C(C)CNC(=S)Nc1ccccc1	i	i	i	77.1!	i	i
Cc1ccc(C2C3=C(CC(C)(C)CC3=O)N(c3ccc(Cl)c(Cl)c3)C3=C2C(=O)CC(C)(C)C3)cc1	i	i	i	i	nt	nt
COc1ccc(-c2nnc3n2N=C(c2ccc(F)cc2)CS3)cc1	i	i	i	i	nt	nt
Cc1csc(NC(=O)CSc2nc3c(C)c(C)ccc3cc2C#N)n1	i	i	i	i	nt	nt
CCc1ccccc1NC(=O)c1ccc(F)c(S(=O)(=O)N2CCN(c3ccccn3)CC2)c1	i	i	i	i	nt	nt
O=C1CC(=O)N(Cc2ccco2)C(=S)N1	i	i	i	70	i	62
COc1cccc(CN2CCN(Cc3ccccn3)CC2)c1OC	i	i	i	64	i	i
SMILES	GPR151 activ	FBW7 act	TEAD-YAP inh	MITF primary	MITF inh conf	AlphaScreen intf2	others
COc1cccc(CN2CCN(Cc3cc(OC)ccc3OC)CC2)c1	i	i	i	75.0	i	i
COc1ccc(C2CC(c3cccs3)=NN2C(=O)CSc2nnc(CNC(=O)c3ccc([N+](=O)[O-])cc3)n2-c2cccc(C)c2)cc1 (stereo not given)	i	i	i	i	nt	nt
C[C@@H](O)[C@@H]1NC(=O)[C@H]2CN(C(=O)NC3CCCCC3)CCN2C1=O	i	i	i	80.3	73.0	i	AS interf DR=i
O=C(NCCc1cccs1)c1cc(Cl)ccn1	i	i	i	i	nt	nt
COc1ccc(CN2CCN(Cc3ccc(C(F)(F)F)cc3)CC2)cc1OC	i	i	i	i	nt	nt
O=C1CCCCC(=O)N(c2ccccc2)c2ccccc21	i	i	i	i	nt	nt
Cc1ncc([N+](=O)[O-])n1S(=O)(=O)c1ccccc1	i	i	i	i	nt	nt
CCOc1ccccc1Nc1nc(-c2c(C)nc3ccccn23)cs1	i	i	i	i	nt	nt
Nc1ncnc(N2CCCc3ccccc32)c1[N+](=O)[O-]	i	i	i	i	nt	nt
O=C(Nc1cccc(Cl)c1Cl)c1cc(S(=O)(=O)N2CCCCCC2)ccc1F	i	i	i	i	nt	nt
O=C(C1CCNCC1)N1CCc2ccccc2C1	i	i	i	60	i	i
O=C1O[C@H](C(O)CO)C(O)=C1O (stereo not given in full)	i	i	i	76.3!	46.9	i	AS interf DR=i

Screening data (PubChem)
